Reference: PubChem BioAssay
Values without a mark were called inactive. No rule for the calls is given here.

These molecules were tested against Pantothenate synthetase (Mycobacterium tuberculosis (strain ATCC 25618 / H37Rv)) (UniProt P9WIL5) (assay: Recombinant Mtb pantothenate synthetase (PanC) inhibitors, coupled enzyme, confirmatory (AID 375;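 also: 0% = full reaction with vehicle and 100% = no enzyme background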)). Settings: coupled enzyme assay; at 10 µM, hits give high values.
Sequence of Pantothenate synthetase (Mycobacterium tuberculosis (strain ATCC 25618 / H37Rv)) (P9WIL5 whole entry, looked up): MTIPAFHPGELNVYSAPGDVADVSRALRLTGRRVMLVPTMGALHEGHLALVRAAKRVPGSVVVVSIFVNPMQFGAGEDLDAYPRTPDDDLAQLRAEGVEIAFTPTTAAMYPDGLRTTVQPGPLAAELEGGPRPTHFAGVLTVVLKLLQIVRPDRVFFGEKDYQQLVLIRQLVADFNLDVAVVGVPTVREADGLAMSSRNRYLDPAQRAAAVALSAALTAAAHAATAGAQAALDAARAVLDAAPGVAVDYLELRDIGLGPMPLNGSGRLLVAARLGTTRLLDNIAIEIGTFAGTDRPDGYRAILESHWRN

Row | SMILES | inhibition [%]
1 | O=S1(=O)CCC(N=Cc2cc(Br)ccc2O)C1 (stereo not drawn) | 0
2 | CCCCn1nc(C(=O)N2CCc3ccccc32)c2ccccc2c1=O | 6
3 | CCCCN1C[C@H](O)[C@@H](O)[C@H](O)[C@H]1CO | 0
4 | CN(Cc1ccccc1)C(=O)c1ccc2c(c1)OCO2 | 0
5 | O=C(Nc1cccnc1)c1noc2c1CCCCC2 | 0
6 | O=C(Nc1nc(-c2ccncc2)cs1)C1COc2ccccc2O1 (stereo not drawn) | 0
7 | CCOC(=O)c1sc2nc(NC(=O)C3CCCCC3)sc2c1C | 2
8 | CCCc1cc(-n2ccnc2)n2c(nc3ccccc32)c1C#N | 0
9 | Cc1ccccc1Cc1c(C)nc2c(C(=O)N3CCN(Cc4ccc5c(c4)OCO5)CC3)cnn2c1C | 5
10 | COc1cccc(CNC(=O)C2CCN(C(=O)N(C)C)CC2)c1 | 2
11 | C/C=C/Cn1c(Br)nc2c1c(=O)[nH]c(=O)n2C | 0
12 | CCc1ccccc1N1C(=O)C2CC(C)=C(C)CC2C1=O (stereo not drawn) | 0
13 | CCOC(=O)CNC(=O)c1c(C)nn(-c2ccccc2)c1Cl | 0
14 | O=C(NCCCN1CCOCC1)c1cc(-c2ccc(Cl)cc2)on1 | 4
15 | CCCCNC(=O)C(C#N)c1nc2ccccc2nc1N1CCCC1 (stereo not drawn) | 0
16 | O=C(NCc1ccco1)Nc1ccc2nsnc2c1 | 6
17 | CC1CCN(c2nc3c(c(=O)[nH]c(=O)n3C)n2CCSc2ncccn2)CC1 | 0
18 | CC(C)c1nc(NCC2CCCO2)c(C#N)c2c1COC(C)(C)C2 (stereo not drawn) | 3
